Source: PubChem BioAssay
CYP2C19 inhib: blocks human cytochrome P450 2C19. AID 778. inhibition, % at 5 µM. P33261. 96,000 compounds, 21% hits. CYP2C19 Supersomes, luciferin-H EGE luminescence, 30 min;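 active = CYP2C19 inhibition above a set limit at 5 µM in the primary screen, cut at about 50% in these data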
CYP2C9 inhib: human CYP2C9 inhibition; CYP2C9 Supersomes, luciferin-H conversion, luminescence; 96,000 compounds, 20% hits; AID 777; inhibition, % at 5 µM;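 active = blocking of liver enzyme CYP2C9 beyond about 50% at 5 µM, limit read from the data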
Target sequence (P11712 whole entry, looked up): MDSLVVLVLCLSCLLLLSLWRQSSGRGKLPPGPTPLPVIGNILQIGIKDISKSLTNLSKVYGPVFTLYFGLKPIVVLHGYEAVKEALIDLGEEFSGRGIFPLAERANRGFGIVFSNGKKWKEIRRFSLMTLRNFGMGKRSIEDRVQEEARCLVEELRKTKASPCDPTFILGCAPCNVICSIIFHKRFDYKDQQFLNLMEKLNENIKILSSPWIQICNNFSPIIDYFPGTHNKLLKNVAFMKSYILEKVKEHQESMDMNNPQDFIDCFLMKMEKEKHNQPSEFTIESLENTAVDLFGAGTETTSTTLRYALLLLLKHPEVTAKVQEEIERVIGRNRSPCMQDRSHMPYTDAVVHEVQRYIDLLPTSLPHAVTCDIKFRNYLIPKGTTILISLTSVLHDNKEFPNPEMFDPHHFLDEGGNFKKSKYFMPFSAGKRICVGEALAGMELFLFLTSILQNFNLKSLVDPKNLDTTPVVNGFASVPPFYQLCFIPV
CYP2C9 activ: increases human cytochrome P450 2C9 activity | recombinant CYP2C9, luciferin-H conversion, luminescence; stronger effect = higher value; factor 1 = untreated enzyme, 0 = blocked | activation factor at 5 µM | 96,000 compounds, 1.4% hits | P11712;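 active = activation factor of 2 or more for CYP2C9 at a 5 µM dose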
CYP2C19 act: increases human CYP2C19 enzyme activity | P33261 | recombinant CYP2C19, luciferin-H EGE luminescence; stronger effect = higher value; 0 = fully inhibited enzyme, 1 = untreated enzyme | activation factor at 5 µM | 96,000 tested, under 10 active | AID 1025;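 active = activation factor of at least 2 at 5 µM in the primary screen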
Measles CPE: protection of cells from measles virus; protection (pct of control), % at 4 µM; Measles virus-infected cells, CPE protection, absorbance; 140,000 compounds, 1.5% hits; AID 841; in the data active = protection mostly above about 24%, no sharp cut-off; inactive = mostly below about 26%
A number is an active result; i = inactive; nt = no result given. Compounds with a hit are over-represented: about 22% of the library has one in this group of screens.

SMILES | CYP2C19 inhib | CYP2C9 inhib | CYP2C9 activ | CYP2C19 act | Measles CPE
COCCn1c(SCC#N)nnc1-c1ccc(OC)cc1 | nt | nt | nt | nt | i
O=C(Nc1cccc(Cl)c1)c1cc(S(=O)(=O)NCCc2ccc(Cl)cc2)ccc1F | nt | nt | nt | nt | i
CCOC(=O)N1CCC(NC(=O)C2CCCN(S(=O)(=O)c3cccnc3)C2)CC1 (stereo unspecified) | i | i | i | i | i
C/C(=N\NC(=O)Cc1c(C)[nH][nH]c1=O)c1ccc2ccccc2c1 | nt | nt | nt | nt | i
O=C(CC(Sc1ccccc1)c1cccs1)c1ccco1 (stereo unspecified) | 100 | 95 | i | i | i
CS(=O)(=O)N1CCN(C(=O)C(Sc2ccccc2)c2ccccc2)CC1 (stereo unspecified) | 71 | i | i | i | i
COc1ccc(OCC(=O)N/N=C/c2ccsc2)cc1 | nt | nt | nt | nt | i
CC(C)n1nnnc1C(c1ccc(F)cc1)N1CCN(C2CCCC2)CC1 (stereo unspecified) | i | i | i | i | i
COCCNC(=O)c1ccccc1NC(=O)c1ccccc1N(C)S(=O)(=O)c1ccc(C)cc1 | 84.2 | 94.7 | i | i | i
Cc1ccc2c(c1)[nH]c1c(N3CCN(Cc4ccc5c(c4)OCO5)CC3)ncnc12 | 82 | 93 | i | i | nt
CCCCOC(=O)c1ccc(NC(=O)C(=O)NCC2CCCO2)cc1 (stereo unspecified) | i | i | i | i | i
NC(=O)c1oc2ccccc2c1NC(=O)C1CCCCC1 | i | i | 2.7 | i | i
Cc1noc(C)c1C(=O)OCC(=O)NCCC1=CCCCC1 | 70.1 | i | i | i | i
COc1ccc(CNC(=O)c2cccs2)cc1 | 94 | i | i | i | i
Cc1cccc(-n2nnc(C(=O)N3CCc4ccccc4C3)c2N)c1 | i | i | 3.2 | i | i
O=C(Nc1ccccc1F)c1ccc(CNS(=O)(=O)c2cccc(C(F)(F)F)c2)cc1 | i | i | i | i | i
COc1ccc2nc(NC(=O)c3ccc4ncsc4c3)sc2c1 | i | 54 | i | i | i
O=C(c1ccccc1)N(Cc1ccc(F)cc1)C1CCS(=O)(=O)C1 (stereo unspecified) | i | i | i | i | i
CS(=O)(=O)N1CCCC(c2nc(-c3ccc(S(=O)(=O)NCc4ccccc4)cc3)no2)C1 (stereo unspecified) | i | i | i | i | i
Cc1ccc(C)c(OCCn2cc(/C=C(\C#N)C(=O)NCc3cccs3)c3ccccc32)c1 | i | 78 | i | i | i
Cc1nc(SCN2C(=O)c3ccccc3C2=O)n[nH]1 | nt | nt | nt | nt | i
COc1ccc(C(CC(=O)c2ccccc2)C2CCCCC2=O)cc1 (stereo unspecified) | 52.7 | i | i | i | i
CCn1c(SCC(=O)Nc2nc(C)cs2)nnc1-c1ccoc1C | 75.3 | i | i | i | i
Cc1nn(CCC(=O)O)c(C)c1C | i | i | i | i | i
Cc1cccc(C)c1NC(=S)N/N=C/c1ccc(OCCC(C)C)cc1 | i | 61.7 | i | i | i
SMILES | CYP2C19 inhib | CYP2C9 inhib | CYP2C9 activ | CYP2C19 act | Measles CPE
CCOC(=O)c1c(N)sc2c1CCC1C(=O)N(C3CCCCC3)C(=O)C21 (stereo unspecified) | 91 | 90 | i | i | i
O=C(COC(=O)CCc1ccc(S(=O)(=O)N2CCCCC2)cc1)Nc1ccc2c(c1)OCO2 | i | 76 | i | i | i
N#C/C(=C/c1ccc(-c2ccccc2)o1)c1nc(-c2cccs2)cs1 | nt | nt | nt | nt | i
CCCc1nnc(NC(=O)c2ccncc2)s1 | i | 79.9 | i | i | i
CCCCn1c(NCCC)nc2c1c(=O)[nH]c(=O)n2C | i | i | i | i | i
C=CCNc1nnc(-c2ccncc2)s1 | 77.1 | i | i | i | i
COc1ccccc1NS(=O)(=O)c1ccc(N/N=C(\C)C(C)C)c([N+](=O)[O-])c1 | nt | nt | nt | nt | i
COC(=O)c1ccc(/C=C(\C#N)c2nc3ccccc3s2)cc1 | i | i | i | i | i
CCCNC(=O)CSc1nc(-c2cccs2)cc(C(F)(F)F)n1 | 68 | 77 | i | i | i
CCOC(=O)Cc1c(C)nc2c(-c3ccc(Cl)cc3)c(C)[nH]n2c1=O | 56 | i | i | i | i
Cc1oc(/C=N/NS(=O)(=O)c2ccccc2)cc1Br | nt | nt | nt | nt | i
Cc1ccnc2nc(C(=O)OCC(=O)NCCc3ccccc3)nn12 | nt | nt | nt | nt | i
Brc1ccc(-c2nnc3ccc(N4CCN(c5ccccc5)CC4)nn23)cc1 | i | i | i | i | i
COc1ccc(CC(=O)Nc2cc(Cl)ccc2O)cc1 | 92 | 59 | i | i | i
Cc1ccc(C)n1-c1nccc(-c2cccs2)n1 | i | i | i | i | i
O=C(NCc1ccccc1F)c1cccs1 | 59 | i | i | i | i
O=C(C1CCN(S(=O)(=O)c2cccc3cccnc23)CC1)N1CC=C(c2ccccc2)CC1 | 75 | i | i | i | i
Cc1ccc(C(C(=O)NCC2CCCO2)N(Cc2ccccc2F)C(=O)Cn2nnc(-c3cccs3)n2)cc1 (stereo unspecified) | i | 52 | i | i | i
CCOc1cc2[nH]c(=S)n(CCc3ccc(OC)c(OC)c3)c(=O)c2cc1OCC | i | i | i | i | i
CN(C)S(=O)(=O)N1CCN(CC(O)COc2ccc3cc(Br)ccc3c2)CC1 (stereo unspecified) | i | 57.8 | i | i | i
Cn1nc(-c2ccc(Cl)cc2)nc2c(=O)n(C)c(=O)nc1-2 | 98 | 93 | i | i | i
CC(C)[C@H](NC(=O)OCc1ccccc1)C(=O)NCc1ccccc1 | nt | nt | nt | nt | i
CCN(CC)S(=O)(=O)c1cc(C(=O)Nc2cccnc2)ccc1Cl | i | i | i | i | i
CCOC(=O)c1sc(NC(=O)c2ccccc2F)c(C(N)=O)c1C | nt | nt | nt | nt | i
CCOC(=O)CN1NC2(CCCC(C)C2)NC1=S (stereo unspecified) | 61 | i | i | i | i
SMILES | CYP2C19 inhib | CYP2C9 inhib | CYP2C9 activ | CYP2C19 act | Measles CPE
COC(=O)CN1C(=O)S/C(=C/c2cc(C)n(C)c2C)C1=O | i | 51.0 | i | i | i
Cc1cc(C)c2c(N)c(C(=O)NN3CC(=O)N(c4ccccc4F)CC3=O)sc2n1 | i | i | i | i | i
COc1ccc(S(=O)(=O)N(CC(=O)N2CCN(C)CC2)C2CCCCC2)cc1OC | i | i | i | i | i
Cc1onc(C(=O)N2CCN(C(c3ccccc3)c3ccccc3)CC2)c1[N+](=O)[O-] | nt | nt | nt | nt | i
COc1ccc(Nc2nc(-c3sc(N)nc3C)cs2)cc1 | 78 | 80 | i | i | i
Cc1ccc(CC2CC(=O)N(c3ccncc3)C2=O)cc1 (stereo unspecified) | 94.3 | 57.4 | i | i | i
COC(=O)c1ccc(NC(=O)CNC(=O)C2CCCCC2)cc1 | i | i | i | i | i
CCC(=O)NC(=S)N1CCN(c2ccc([N+](=O)[O-])cc2Cl)CC1 | 67.5 | i | i | i | 28.8
Cc1ccc(-c2csc3ncnc(OCC(=O)NC(=O)NCc4ccco4)c23)cc1 | 50.2 | i | i | i | i
CNC(=O)CSc1nc2c(c(=O)n(C)c(=O)n2C)n1Cc1ccc(C)cc1 | i | i | i | i | i
CC(NC(=O)c1ccco1)C(c1cccs1)N1CCN(c2ccccc2F)CC1 (stereo unspecified) | nt | nt | nt | nt | i
C=C1C(O)C[C@H]2C(=C)CCC3[C@H](OC(=O)[C@]3(O)CO)[C@@H]12 (stereo partly specified) | nt | nt | nt | nt | i
CC(C)=NOc1cc(NC(=O)CCl)cc([N+](=O)[O-])c1 | nt | nt | nt | nt | i
